PPC-1+TRAIL kill: compounds killing PPC-1 cancer cells with TRAIL present, primary screen, TRAIL potentiator project, ATPLite luminescence, uHTS | PPC-1 cells + TRAIL, ATPLite viability luminescence | 220,000 tested, 0.41% active | AID 1443, 2008 | cell killing (% activity), % at 4 µM or 5 µM;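 active = cell killing above 50% in the first pass at 4 µM, then a duplicate retest at 5 µM averaging 50% or more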;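 note: plate controls were cells with TRAIL plus DMSO for no effect and medium-only wells lacking cells for full effect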
Platelet DG rel: inhibitors of platelet dense granule secretion, primary screen, cell-based, MLPCN, human platelets. human platelet-rich plasma, SFLLRN dense granule ATP release, luminescence. inhibition, %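 (compounds screened at 7.5 µM in platelet-rich plasma)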. 300,000 tested, 0.22% active. AID 1663, 2009;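 active = mean replicate score, as percent of positive control, at or above 50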
STAT3 inh-1: IL-6 driven STAT3 reporter inhibitors, primary screen, U3A cells, luciferase, luminescence, MLSCN library | IL-6 STAT3-luciferase reporter; host cell line lacks STAT1 | inhibition, % at 5.5 µM | 190,000 tested, 0.89% active;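 active = inhibition above the mean inhibition across all screened compounds plus 3 SD, cut at about 44% in these data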;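 note: 0% = DMSO only wells and 100% = 100 µM nifuroxazide control wells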
C8 TRAIL sens: viability loss with TRAIL in NB7+C8 cells, primary screen, TRAIL sensitizer project, cell-based, ATPlite luminescence. inhibition (viability loss, TRAIL sensitization), % at 10 µM. AID 624354, 2012. 360,000 tested, 1% active;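 active = compounds causing at least 50% loss of cell viability in the single-dose screen, relative to plate controls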
STAT1 inh: STAT1 signaling inhibitors, primary screen, cell-based, HTS, luciferase reporter | NIH 3T3 STAT1-luciferase reporter, IFN-gamma, luminescence | inhibition, % at 5.5 µM | 200,000 tested, 0.35% active | AID 920, 2007;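 active = inhibition above a set limit, the mean inhibition across all tested compounds plus 3 SD, cut at about 34% in these data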;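 note: 0% = IFN-gamma with DMSO and 100% = IFN-gamma with 300 µM nifuroxazide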
STAT3 inh-2: STAT3 reporter inhibitors, retest of hits, confirmation, U3A cells, luciferase, luminescence; inhibition, % at 5.7 µM; IL-6 STAT3 luciferase reporter; cell line lacks STAT1; 1,200 tested, 45% active; AID 1265, 2008; shares compounds with STAT3 inh-1;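 active = inhibition above the hit cutoff computed for the primary STAT3 screen, cut at about 44% in these data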;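 note: 0% = IL-6 plus DMSO and 100% = IL-6 plus nifuroxazide control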
NFkB inh STAT3ct: NF-kB reporter inhibitors in human cells, confirmation, counter-screen for STAT3 inhibitor project, cell-based, HEK293T, luciferase, TNF-alpha stimulus. 1,200 tested, 36% active. inhibition, % at 5.7 µM. TNF-alpha induced. shares compounds with STAT3 inh-1;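 active = inhibition above the mean of solvent-only control wells plus 3 SD, cutoff set per campaign, cut at about 13% in these data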;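 note: 0% = TNF-alpha with DMSO and 100% = TNF-alpha with MG high control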
STAT1 inh STAT3c: STAT1 reporter inhibitors, IFN-gamma induced, confirmation, counter-screen for STAT3 inhibitor project, cell-based, NIH 3T3, luciferase luminescence; inhibition, % at 5.7 µM; NIH 3T3 STAT1-luciferase reporter; shares compounds with STAT3 inh-1; 1,200 tested, 27% active;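 active = inhibition above the mean plus 3 SD of solvent-only control wells, limit set per screening run, cut at about 16% in these data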;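 note: 0% = DMSO with IFN-gamma and 100% = nifuroxazide control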
Numbers without * were called inactive; . = no result given. Hits are enriched below; roughly 1.6% of the tested compounds scored in any of these assays.

SMILES | PPC-1+TRAIL kill | Platelet DG rel | STAT3 inh-1 | C8 TRAIL sens | STAT1 inh | STAT3 inh-2 | NFkB inh STAT3ct | STAT1 inh STAT3c
COc1cc(C2CC(=O)c3c([nH]c(C(=O)OCCOC(C)C)c3C)C2)cc(OC)c1OC (centres undefined) | 21 | 0 | 59* | 29 | 26 | 46* | 12 | 21*
CC1(Oc2ccc(-n3ccnc3)cc2)CCN(Cc2cccn2-c2nccs2)C1 (centres undefined) | . | . | . | 8 | . | . | . | .
Cc1sc2ncnc(NCC3CCCO3)c2c1C (centres undefined) | 24 | -2 | 26 | 6 | 19 | . | . | .
CC(C)(C)N1C(=O)c2ccccc2NC(=O)C1C(=O)NCc1ccco1 (centres undefined) | . | . | . | 1 | . | . | . | .
N/C(=N\N=C\c1cccc(O)c1)c1nonc1N | 11 | 70* | 63* | 13 | -7 | 27 | -6 | -2
Cc1nn(C)c(C(=O)NCc2ccc(Cl)cc2)c1Cl | 22 | -5 | 56* | 29 | 26 | 65* | 14* | 20*
CC(C)CC(N)c1csc(Nc2ccc(C(F)(F)F)cn2)n1 (centres undefined) | . | . | . | 35 | . | . | . | .
CCc1nc2c(OCCn3cccc3)cccn2c1N(C)C(=O)c1ccco1 | . | . | . | -10 | . | . | . | .
Cn1nc(CC(=O)NCc2ccc(C(F)(F)F)cc2)c2ccccc2c1=O | -3 | 10 | 39 | 21 | 26 | . | . | .
O=S(=O)(c1ccc(N2CCCC2)cc1)C(F)(F)F | 23 | -12 | 44* | 13 | 7 | 10 | -8 | -9
COc1cccc(C=NNc2ccc([N+](=O)[O-])cn2)c1OC | . | . | . | -38 | . | . | . | .
Clc1ccc2ncc(-c3nnnn3-c3ccccc3)c(-c3ccccc3)c2c1 | -4 | -3 | 61* | -7 | 5 | 44* | 11 | 2
Cc1ccccc1-c1csc(C(C)(O)c2ccc(F)c(F)c2)n1 (centres undefined) | . | . | . | -1 | . | . | . | .
CCN=c1scc(-c2ccc3c(c2)NC(=O)CO3)n1N=C1CCCC1 | 8 | -2 | 73* | 16 | 13 | 64* | 14* | 13
OCCOCCN1CCN(C2=Nc3ccccc3Sc3ccccc32)CC1 | 24 | -2 | . | 1 | . | . | . | .
CC(=O)Nc1ccc(-c2cc(-c3ccccc3)nc(-c3ccccc3)n2)cc1 | 12 | 20 | -5 | 22 | 8 | . | . | .
O=C(Nc1nc2c(F)cc(F)cc2s1)c1ccccn1 | 35 | -27 | 66* | 71* | 19 | 34 | -20 | -131
COc1cc(OC)c(OC)cc1/C=C/c1cc(C(F)(F)F)[nH]c(=O)n1 | . | 15 | 11 | 5 | 8 | . | . | .
CCS(=O)(=O)c1ccc(N=Nc2ccc(O)c3ncccc23)c(OC)c1 | -11 | 7 | 55* | 70* | -2 | 16 | -5 | -18
CCOc1cc(-c2ccccc2)nc2c1CN(S(=O)(=O)c1ccc(C)cc1)C(c1cccc(Cl)c1)C2 (centres undefined) | . | . | . | 2 | . | . | . | .
CC1CCN(S(=O)(=O)c2ccc(Oc3ccc([N+](=O)[O-])cc3)cc2)CC1 | -6 | -3 | 47* | 15 | 12 | 18 | -3 | 1
Brc1ccc(NC2=Nc3ccccc3CC2)cc1 | 9 | 5 | 28 | 4 | -63 | . | . | .
COc1ccc(/C=N/Nc2ncnc(Cl)c2N)cc1OC | 13 | 21 | 8 | -12 | -6 | . | . | .
CC1CCCCC1NS(=O)(=O)c1ccc(S(=O)(=O)NCc2ccncc2)cc1 (centres undefined) | 19 | 5 | 73* | . | 26 | 48* | 9 | 12
COc1ccccc1C(=O)Nc1ccc2oc(-c3ccc(F)cc3)nc2c1 | 53* | 0 | -12 | 13 | -9 | . | . | .
SMILES | PPC-1+TRAIL kill | Platelet DG rel | STAT3 inh-1 | C8 TRAIL sens | STAT1 inh | STAT3 inh-2 | NFkB inh STAT3ct | STAT1 inh STAT3c
C/C(=N\NC(=O)c1cccs1)c1ccc2ccccc2c1 | . | 6 | . | 13 | . | . | . | .
Cc1ccc(S(=O)(=O)NCc2ccncc2)cc1 | 6 | 7 | 68* | 17 | 23 | 38 | 21* | 25*
OCCCNc1c2ccccc2nc2ccccc12 | . | 4 | . | 42 | . | . | . | .
O=C(/C=C/c1cccc(F)c1)OCC(=O)N1CCCc2ccccc21 | . | 1 | . | -9 | . | . | . | .
CCc1ccc(C(O)c2ncc(-c3ccc(C)cc3)[nH]2)cc1 (centres undefined) | . | . | . | -8 | . | . | . | .
COC(=O)Cc1[nH]n(-c2nc3ccccc3s2)c(=O)c1C(C)=Nc1ccc(C)cc1 | 37 | -5 | 100* | 31 | 21 | 68* | 64* | -10
Cc1ccc2nc(-c3ccccc3N)[nH]c2c1 | 47 | 20 | 67* | 33 | 21 | 12 | -37 | -149
Cc1cc(N2CCN(c3ccccc3)CC2)n2ncnc2n1 | 6 | -2 | 27 | -13 | 5 | . | . | .
O=C(COc1ccc(Cl)cc1)Nc1ncc([N+](=O)[O-])s1 | 36 | -4 | 48* | 32 | 31 | 8 | -9 | -42
CCCCOCCCNC(=O)C[C@@H]1C[C@@]2(C(=O)OC)CC(C)(C)CC=C2N(Cc2ccc3c(c2)OCO3)C1=O | . | . | . | -16 | . | . | . | .
O=C(Nc1ccc(NC(=O)C2CCCCC2)cn1)c1ccco1 | 58* | 11 | 62* | 70* | -44 | 30 | -23 | -62
Cc1cccc(/C(N)=N/OC(=O)c2ccc3c(c2)OCO3)c1 | 24 | 64* | 33 | 34 | -50 | . | . | .
CCCOc1ccc(-c2nnc(-c3cccs3)o2)cc1 | 2 | 1 | 66* | 32 | -18 | 36 | -4 | -68
CC(=O)N1CCc2cc(C(=O)CN3CCN(c4cccc(Cl)c4)CC3)ccc21 | 12 | -3 | 45* | 8 | 5 | 17 | -8 | -14
O=C(Nc1ccc(Br)cc1)c1ccc(N2C(=O)C3CC=C(Cl)CC3C2=O)cc1 (centres undefined) | 21 | 7 | 47* | 21 | -1 | 33 | -15 | -17
COc1ccc(-c2cc(C(=O)N3CCCCCC3)c3ccccc3n2)cc1 | . | . | . | 11 | . | . | . | .
Cc1cccc(Cn2cnc3c(nnn3Cc3ccccc3F)c2=O)c1 | 2 | -9 | 7 | -8 | 2 | . | . | .
COC(=O)c1c(NC(=O)c2ccc(C(=O)c3ccccc3)cc2)sc2c1CC(C)(C)NC2(C)C | . | . | . | 46 | . | . | . | .
Cc1ccc(C(=O)C[n+]2cc(-c3ccc(C)cc3)n3c2CCCCC3)cc1 | 42 | 0 | 71* | 32 | 28 | 60* | -1 | 27*
Cc1ccc(Cl)cc1N1CCN(C(=O)CSc2nnc3n2C(C)(C)Cc2ccccc2-3)CC1 | 17 | -5 | 81* | 27 | 21 | 72* | 15* | 17*
CCCCCOc1ccc(Br)cc1CSC(=N)N | 3 | 1 | 49* | 1 | 33 | 63* | 23* | 21*
C[C@@H]1CN([C@@H](C)CO)C(=O)c2cc(Br)cnc2O[C@H]1CN(C)C(=O)c1ccc2c(c1)OCO2 | . | . | . | -4 | . | . | . | .

Compound activity (PubChem)
